Potency, outcome and max activation data for eight molecules are collected here from PubChem BioAssay (Tox21).

A number with no mark means an inactive call. Records with an inconclusive call do not appear. Calls of active or inactive are those of the source. Unless noted, calls come from the whole dose curve; as a rule, active = well fitted curve in the direction sought with a large enough effect in the repeat runs; inconclusive = weak or mixed curves; inactive = no such curve, though single readings can be large; an effect the other way counts as inactive or inconclusive.

Experiment [1] in a line: qHTS assay to identify small molecule agonists of the estrogen receptor alpha (ER-alpha) signaling pathway in the presence of an antagonist - cell viability counter screen (AID 1259386).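 Note: cells exposed to compounds for 22 h at 37 °C before the viability read; nearly all actives have a fitted effect of over 30% in size.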 Note: potency is the fitted concentration of half-maximal effect. The method in brief:
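Cytotoxicity was measured in parallel with the ERE-luciferase agonist screen, in the same wells. The cells were VM7Luc4E2, which endogenously express ER-alpha, and treatment was with compounds plus 10.0nM ICI-182,780 for 22hr.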
On the technique in general: Quantitative high-throughput screening tests each substance at several concentrations.

Experiment [2] addresses Progesterone receptor (Homo sapiens) (UniProt P06401). Nature of the experiment: qHTS assay to identify small molecule antagonists of the progesterone receptor (PR) signaling pathway (AID 1346795; active = well fitted inhibition curve with a large enough effect in the signal ratio in the repeat runs, not every such curve was filed as active; the % refers to the signal ratio; note: potency is the fitted concentration of half-maximal effect). The gist of the method:
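Fluorescence intensity measured 2 hr after adding beta-lactamase FRET substrate to PR-UAS-bla HEK293T cells that had been co-treated 16 hr with compound and 1 nM R5020 (final concentration) in 2% charcoal-stripped FBS.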

A short description of experiment [3]: qHTS assay to identify small molecule antagonists of the progesterone receptor (PR) signaling pathway - cell viability counter screen (AID 1346798). Note: series mostly up to about 92 µM; nearly all actives have a fitted effect of over 50% in size. The method in brief: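 CellTiter-Glo luminescence; PR-UAS-bla HEK293T, 3,000 cells/well; compound + R5020, 16 hr, 37C/5% CO2; 30 min RT before read.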
Experiment [4] is described as follows: qHTS assay to identify small molecule agonists of the progesterone receptor (PR) signaling pathway - cell viability counter screen (AID 1346799; calls by dose curve; note: nearly all actives have a fitted effect of over 45% in size). The method in brief:
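In parallel with the beta-lactamase readout, cytotoxicity toward PR-UAS-bla HEK293T cells was measured by CellTiter-Glo luminescence following 16 hr compound incubation in 2% charcoal-stripped FBS medium.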

Experiment [5] in a line: qHTS assay to identify small molecule antagonists of the TGF-beta/Smad signaling pathway - cell viability counter screen (AID 1346824). Note: nearly all actives have a fitted effect of over 50% in size. The gist of the method: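 SBE-bla HEK 293T cells, incubated overnight, then compound plus 0.25 ng/mL TGF-beta1 (stock added) for 5 hr at 37 C. Viability was read in the same wells by CellTiter-Glo luminescence after 30 min at room temperature.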

A short description of experiment [6]: qHTS assay to identify small molecule agonists of the TGF-beta/Smad signaling pathway - cell viability counter screen (AID 1346829). Note: top concentration of the series differs between compounds; nearly all actives have a fitted effect of over 45% in size. The gist of the method: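 Same-well cytotoxicity: CellTiter-Glo added after the 2 hr room-temperature beta-lactamase substrate step, luminescence measured 30 min later; cells had 5 hr of compound at 37 C.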
Experiment [7] can be described thus: qHTS assay to identify small molecule agonists of the TGF-beta/Smad signaling pathway (AID 1346859; active = well fitted activation curve with a large enough effect in the signal ratio in the repeat runs, not every such curve was filed as active; the % refers to the signal ratio; note: series mostly up to about 77 µM). The gist of the method:
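After overnight seeding, SBE-bla HEK 293T cells are dosed with compounds in DMSO and kept 5 hr at 37 C, 5% CO2. LiveBLAzer-type FRET substrate is then applied for 2 hr at room temperature.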

Experiment [8] deals with Thyrotropin-releasing hormone receptor (Homo sapiens) (UniProt P34981). Nature of the experiment: qHTS assay to identify small molecule antagonists of the thyrotropin-releasing hormone receptor (TRHR) signaling pathway (AID 1346877; active = well fitted inhibition curve with a large enough effect in the repeat runs, not every such curve was filed as active; note: series mostly up to about 51 µM). The gist of the method:
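Antagonism is measured as suppression of the calcium response to 1 nM TRH in TRHR-HEK293 cells that have been dye-loaded for 2 h at 37 °C after overnight plating. Each compound is tested at 15 concentrations in triplicate.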

Experiment [9] has the same target. Nature of the experiment: qHTS assay to identify small molecule agonists of the thyrotropin-releasing hormone receptor (TRHR) signaling pathway (AID 1346891; calls by dose curve;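 note: HEK293 cells expressing TRHR with calcium dye readout; series mostly up to about 58 µM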). The method in brief:
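Compounds were tested as agonists at 15 concentrations, in triplicate, on TRHR-Hek293 cells; calcium-sensitive dye fluorescence was recorded for 3 min following addition.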

Experiment [10] can be described thus: Human pregnane X receptor (PXR) small molecule agonists, qHTS cell viability counter screen (AID 1346977). Note: nearly all actives have a fitted effect of over 50% in size. Note: potency is the fitted concentration of half-maximal effect. The gist of the method:
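Viability counter screen: CellTiter-Fluor signal in PXR-Luc HepG2 cells, 24hr compound exposure, 37C, 5% CO2.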

Experiment [11] can be described thus: Caspase-3/7 induction in CHO-K1 cells by small molecules, qHTS cell viability counter screen (AID 1346979). Note: nearly all actives have a fitted effect of over 35% in size. Note: potency is the fitted concentration of half-maximal effect. The gist of the method: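 Viability readout by fluorescence (CellTiter-Fluor) on wild-type CHO-K1 cells exposed for 16hr at 37C and 5% CO2 to compounds delivered in DMSO; reagent incubated 1hr before reading.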
The nature of experiment [12]: Caspase-3/7 induction in CHO-K1 cells by small molecules, qHTS assay (AID 1346980). Note: nearly all actives have a fitted effect of over 15% in size. The gist of the method: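 Wild-type CHO-K1 cells exposed to compounds for 17hr at 37 C, 5% CO2. Caspase-3/7 activity then measured by Caspase-Glo 3/7 luminescence after 30min at room temperature.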
Experiment [13] is described as follows: Caspase-3/7 induction in HepG2 cells by small molecules, qHTS cell viability counter screen (AID 1346981). Note: nearly all actives have a fitted effect of over 30% in size. Note: potency is the fitted concentration of half-maximal effect. The method in brief:
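Cell viability is measured as a cytotoxicity counter screen alongside the Caspase-Glo 3/7 readout in identical wells. Wild-type HepG2 cells are treated with test compounds for 16 hr at 37 C before CellTiter-Fluor addition and a 1-hr incubation.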

Experiment [14] is described as follows: Caspase-3/7 induction in HepG2 cells by small molecules, qHTS assay (AID 1346978). Note: nearly all actives have a fitted effect of over 15% in size. The gist of the method:
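Wild-type HepG2 cells, 2,000/well, settled 5 hr at 37 C and 5% CO2, then compound-treated for 17 hr; caspase-3/7 activity read by luminescent Caspase-Glo 3/7 after 30 min at room temperature.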

For experiment [15], the target named is Nuclear receptor subfamily 1 group I member 2 (Homo sapiens) (UniProt O75469). Description: Human pregnane X receptor (PXR) small molecule agonists, qHTS assay (AID 1346982). Note: nearly all actives have a fitted effect of over 35% in size. Note: potency is the fitted concentration of half-maximal effect. The method in brief: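 Cells: HepG2 stably carrying PXR-Luc. Medium held 5% charcoal-stripped FBS. Compounds in DMSO added after 5 hr plating, incubated 24 hr, then luminescence quantified with ONE-Glo.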

The target of experiment [16] is Nuclear receptor subfamily 1 group I member 2 (Rattus norvegicus) (UniProt Q9R1A7). Description: Rat pregnane X receptor (rPXR) activation by small molecules, qHTS assay (AID 1346983). Note: nearly all actives have a fitted effect of over 20% in size. The conditions noted are these: rPXR luciferase reporter cells, One-Glo luminescence, 24 h; max activation: stronger effect = higher value. The gist of the method:
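Cell-based rPXR activation assay: rPXR cells, 2,000 per well, rested 5hr at 37 C, then exposed to compounds in DMSO for 24 hr at 37 C. Luciferase activity read by One-Glo luminescence after 30 min at room temperature.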

Experiment [17] concerns the target Nuclear receptor subfamily 1 group I member 2 (Homo sapiens) (UniProt O75469). Nature of the experiment: Human pregnane X receptor (PXR) activation by small molecules, qHTS assay (AID 1346985). Note: nearly all actives have a fitted effect of over 40% in size. The gist of the method: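 DPX-2 cells (HepG2 co-transfected with a PXR response element and a CYP3A4-promoter luciferase construct) were seeded at 2,000 per well, rested 5 hr at 37C, then exposed to DMSO-dissolved compounds for 24 hr. Activation was read as luciferase luminescence.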

For experiment [18], the target named is Cytochrome P450 2D6 (Homo sapiens) (UniProt P10635). Description: Cytochrome P450 Family 2 Subfamily D Member 6 (CYP2D6) small molecule antagonists: luciferase reporter qHTS assay (AID 1671196). Note: nearly all actives have a fitted effect of over 50% in size. Note: potency is the fitted concentration of half-maximal effect. The gist of the method:
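Enzyme and proluciferin substrate were first combined with test chemical for 10 min at room temperature. Adding NADPH regeneration solution started a 1 h reaction, stopped with luciferin detection reagent and read by luminescence 20 min later.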

In experiment [19] the target is Nuclear receptor subfamily 1 group I member 2 (Homo sapiens) (UniProt O75469). Nature of the experiment: CYP3A4 induction through human pregnane X receptor (PXR) by small molecules, qHTS assay (AID 1346984). Note: nearly all actives have a fitted effect of over 40% in size. The gist of the method:
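Quantitative HTS in DPX-2 cells, i.e. HepG2 transfected with PXR response element and CYP3A4-promoter luciferase. Compounds in DMSO incubated 24hr at 37C; then P450-Glo CYP3A4 substrate, 3uM final, 3hr; One-Glo luminescence.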
% is set by controls: 0 for no effect and ±100 for the full control effect.

Sequence of Thyrotropin-releasing hormone receptor (Homo sapiens) (P34981 whole entry, looked up): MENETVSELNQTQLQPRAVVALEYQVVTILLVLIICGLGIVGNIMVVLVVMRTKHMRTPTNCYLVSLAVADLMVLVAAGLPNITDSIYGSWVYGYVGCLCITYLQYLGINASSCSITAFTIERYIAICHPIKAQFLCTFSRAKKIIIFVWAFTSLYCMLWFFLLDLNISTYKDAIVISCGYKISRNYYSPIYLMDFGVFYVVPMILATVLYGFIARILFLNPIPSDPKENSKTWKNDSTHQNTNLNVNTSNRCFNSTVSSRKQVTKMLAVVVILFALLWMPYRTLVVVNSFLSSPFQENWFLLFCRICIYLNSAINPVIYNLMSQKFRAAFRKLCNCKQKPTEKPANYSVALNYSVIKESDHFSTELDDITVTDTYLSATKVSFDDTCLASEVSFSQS
Sequence of Progesterone receptor (Homo sapiens) (P06401 whole entry, looked up): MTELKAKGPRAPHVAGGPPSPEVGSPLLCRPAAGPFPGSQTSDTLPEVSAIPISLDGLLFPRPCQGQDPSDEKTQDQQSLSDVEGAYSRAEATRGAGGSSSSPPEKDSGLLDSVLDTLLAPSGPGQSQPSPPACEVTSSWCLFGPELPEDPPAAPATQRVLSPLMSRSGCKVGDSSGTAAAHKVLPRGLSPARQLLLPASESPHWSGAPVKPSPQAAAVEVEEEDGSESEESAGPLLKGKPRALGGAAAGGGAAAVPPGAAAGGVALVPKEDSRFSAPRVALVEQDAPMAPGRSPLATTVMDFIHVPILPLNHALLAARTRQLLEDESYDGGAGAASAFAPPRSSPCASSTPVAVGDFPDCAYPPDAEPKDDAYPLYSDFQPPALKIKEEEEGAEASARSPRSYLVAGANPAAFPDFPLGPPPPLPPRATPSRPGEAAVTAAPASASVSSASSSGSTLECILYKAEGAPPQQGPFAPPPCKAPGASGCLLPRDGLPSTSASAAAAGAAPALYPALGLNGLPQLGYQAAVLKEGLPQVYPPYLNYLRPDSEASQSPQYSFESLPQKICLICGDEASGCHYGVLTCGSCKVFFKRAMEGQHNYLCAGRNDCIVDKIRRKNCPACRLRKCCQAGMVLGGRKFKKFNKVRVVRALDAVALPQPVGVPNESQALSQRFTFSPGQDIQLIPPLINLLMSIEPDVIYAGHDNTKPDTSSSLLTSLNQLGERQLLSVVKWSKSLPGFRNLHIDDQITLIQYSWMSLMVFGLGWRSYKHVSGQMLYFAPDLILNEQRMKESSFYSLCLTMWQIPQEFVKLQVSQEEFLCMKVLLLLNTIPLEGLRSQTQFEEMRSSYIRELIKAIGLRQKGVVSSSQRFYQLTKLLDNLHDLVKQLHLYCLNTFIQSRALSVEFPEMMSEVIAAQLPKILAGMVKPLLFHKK
Sequence of Cytochrome P450 2D6 (Homo sapiens) (P10635 whole entry, looked up): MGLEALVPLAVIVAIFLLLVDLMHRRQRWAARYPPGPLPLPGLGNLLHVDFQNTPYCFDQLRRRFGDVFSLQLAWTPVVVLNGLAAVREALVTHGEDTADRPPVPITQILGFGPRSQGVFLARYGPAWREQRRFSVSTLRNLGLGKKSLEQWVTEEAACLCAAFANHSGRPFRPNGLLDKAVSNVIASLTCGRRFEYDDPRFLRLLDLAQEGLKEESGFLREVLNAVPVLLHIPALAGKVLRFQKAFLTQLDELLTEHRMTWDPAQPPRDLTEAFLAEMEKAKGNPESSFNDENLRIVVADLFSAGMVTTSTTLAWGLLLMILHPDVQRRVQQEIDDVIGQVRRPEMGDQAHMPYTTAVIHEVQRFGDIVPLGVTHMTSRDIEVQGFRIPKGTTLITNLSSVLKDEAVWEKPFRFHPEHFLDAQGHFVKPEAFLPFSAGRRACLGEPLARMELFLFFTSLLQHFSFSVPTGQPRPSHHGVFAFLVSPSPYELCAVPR
Sequence of Nuclear receptor subfamily 1 group I member 2 (Homo sapiens) (O75469 whole entry, looked up): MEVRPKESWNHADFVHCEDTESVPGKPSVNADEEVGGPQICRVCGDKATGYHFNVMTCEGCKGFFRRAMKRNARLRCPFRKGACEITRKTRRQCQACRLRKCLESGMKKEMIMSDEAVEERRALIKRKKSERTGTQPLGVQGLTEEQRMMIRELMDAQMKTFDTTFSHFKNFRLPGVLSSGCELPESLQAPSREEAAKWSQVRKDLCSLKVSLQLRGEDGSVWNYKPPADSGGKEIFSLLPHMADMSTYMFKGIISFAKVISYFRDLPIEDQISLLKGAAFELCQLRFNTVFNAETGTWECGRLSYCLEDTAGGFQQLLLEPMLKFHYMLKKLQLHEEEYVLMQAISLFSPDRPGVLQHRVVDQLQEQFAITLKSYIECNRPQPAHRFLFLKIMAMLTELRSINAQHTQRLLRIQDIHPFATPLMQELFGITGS
Sequence of Nuclear receptor subfamily 1 group I member 2 (Rattus norvegicus) (Q9R1A7 whole entry, looked up): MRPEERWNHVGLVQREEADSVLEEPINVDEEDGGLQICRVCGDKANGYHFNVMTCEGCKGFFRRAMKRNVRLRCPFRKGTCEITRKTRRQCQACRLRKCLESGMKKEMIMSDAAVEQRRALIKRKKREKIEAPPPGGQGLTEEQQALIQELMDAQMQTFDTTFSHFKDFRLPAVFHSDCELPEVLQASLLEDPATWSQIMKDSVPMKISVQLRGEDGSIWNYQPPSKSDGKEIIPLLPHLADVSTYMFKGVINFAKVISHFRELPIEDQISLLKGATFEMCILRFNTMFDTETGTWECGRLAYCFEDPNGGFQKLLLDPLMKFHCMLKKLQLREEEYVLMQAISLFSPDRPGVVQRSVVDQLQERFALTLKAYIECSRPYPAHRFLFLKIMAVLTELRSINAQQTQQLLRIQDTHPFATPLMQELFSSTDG

Take `CC1=CCCC(C)(C)C12CCC(C)O2` (configuration not stated): the Potency entry in [1], in experiment [2], in experiment [3], in [4], in experiment [5] and in [7] was “inactive” each time. Further, the Potency result in experiment [9], in [10], in [11], in experiment [12] and in [13] was “inactive” in each case. Also, the molecule was classed as inactive in [6] and in [8].
Consider `OCc1cc(C(O)CNCCCCCCOCCCCc2ccccc2)ccc1O` (configuration not stated), for which the values for the Potency in [1], in experiment [11] and in [13] were 11.9 µM (active), 23.7 µM (active) and 26.6 µM (active), respectively. In addition, the Potency entry in [3], in [4], in experiment [5], in [7], in experiment [9] and in experiment [14] was “inactive” in each case. The Potency entry in experiment [12], in [15] and in experiment [17] was “inactive” in each case. Further, the result in experiment [6] and in experiment [8] was inactive. Moreover, in experiment [16], the max activation is 0.017%.
On to `CC(C)OC(=O)C(C)N(C(=O)c1ccccc1)c1ccc(F)c(Cl)c1` (configuration not stated), for which the Potency entry in [1], in [5], in [7], in experiment [9], in experiment [12] and in experiment [18] was “inactive” in each case. Further, the Potency in experiment [2] is 24.3 µM (active); in experiment [15] it was 2.73 µM (active). The call in experiment [8] was inactive.
As for `N=c1ccn2c(n1)O[C@H]1[C@H](O)[C@@H](CO)O[C@H]12`, the Potency entry in experiment [1], in [2], in experiment [3], in [4], in [5] and in experiment [7] was “inactive” throughout. The Potency result in experiment [10], in experiment [14], in experiment [11], in [13], in [15] and in [17] was “inactive” in each case. Also, the Potency result in experiment [18] is “inactive”. In addition, the molecule was called inactive in experiment [6]. In addition, the max activation in experiment [16] was 4.22%.
With `CC1(c2ccccc2)OC(C(=O)O)=CC1=O` (configuration not stated), the Potency entry in experiment [1], in experiment [2], in experiment [3], in experiment [4], in experiment [7] and in experiment [9] was “inactive” throughout. The Potency entry in [14], in [11], in [13], in experiment [19] and in [17] was “inactive” throughout. Further, the result in [6] and in experiment [8] was inactive. For the same molecule, the max activation in experiment [16] was -1.39%.
With `O=S(c1cc(Cl)cc(Cl)c1O)c1cc(Cl)cc(Cl)c1O`, the Potency result in experiment [1], in experiment [4], in experiment [5], in experiment [7], in experiment [9] and in experiment [10] was “inactive” in each case. The Potency result in experiment [14], in experiment [11], in experiment [12], in [13], in experiment [15] and in [19] was “inactive” each time. For the same molecule, the Potency result in experiment [18] was “inactive”. Moreover, the outcome in experiment [8] was inactive. For the same molecule, the max activation in [16] is -2.94%.
On to `OC(CN1CCC(Cc2ccc(F)cc2)CC1)c1ccc(Cl)cc1` (configuration not stated), for which the Potency result in experiment [1], in experiment [3], in experiment [4], in [5], in [9] and in experiment [14] was “inactive” in each case. The Potency result in experiment [15] and in experiment [17] was “inactive” throughout. The molecule was classed as inactive in [8]. In addition, the Potency in experiment [10] was 29.8 µM (active); in [18], 0.138 µM (active). Besides, in experiment [16], the max activation was -1.2%.
Take `O=C(O)c1ccco1`: the Potency entry in [1], in experiment [2], in experiment [3], in [7], in experiment [9] and in experiment [10] was “inactive” each time. In addition, the Potency result in experiment [14], in experiment [11], in experiment [12], in experiment [13], in experiment [15] and in [18] was “inactive” throughout. In addition, the molecule was called inactive in [6] and in experiment [8].
